40 compounds from PubChem BioAssay (Tox21) can be followed below.

Results filed as inconclusive are left out. The source made the active and inactive calls. Calls come from the whole dose curve.

A short description of the test: qHTS assay to identify small molecule agonists of the NFkB signaling pathway - cell viability counter screen (AID 1159515). Note: nearly all actives have a fitted effect of over 55% in size. Particulars: NFkB-bla ME-180 viability, CellTiter-Glo luminescence, 5 h; series mostly up to 61 µM. The text has this:
National Center for Advancing Translational Sciences [NCATS]
NIH Chemical Genomics Center [NCGC]
U.S. Environmental Protection Agency [EPA]
National Institutes of Environmental Health Sciences [NIEHS]
National Toxicology Program [NTP]
U.S. Food and Drug Administration [FDA]
Transcription factors and their stimulated target gene expression play pivotal roles across many cellular processes including responses to environmental stimuli. Proper regulation of associated pathways is critical to maintain cell health and function. Constitutive activation of transcription factor pathways has been implicated in tumors as it may block cellular functions such as apoptosis and lead to invasion and metastasis. One important transcription factor that stimulates gene expression in response to cytokines, UV radiation, and other stimuli is nuclear factor-kappa B (NFkB). To measure activation of the NFkB pathway, the CellSensor NFkB-bla ME-180 cell line (Life Technologies, Carlsbad, CA) that stably expresses beta-lactamase reporter gene under the regulation of a NF-kB response element was used. This assay allows measurement of the NFkB pathway activity induced by compounds in a ME-180 cell line. This system quantitates NF-kB activity using a FRET-based assay system where beta-lactamase expression disrupts FRET, allowing for fluorescent measurement of activity. This cell line has been used to screen the Tox21 10K compound library and to identify compounds that induce the NFkB pathway activity. The cytotoxicity of the Tox21 compound library against the NFkB-bla ME-180 cell line was tested in parallel by measuring cell viability using the CellTiter-Glo assay in the same wells.
Tox21 Assay Protocol Summary:
NFkB-bla ME-180 cells were dispensed at 2,000 cells/6 uL of assay medium per well into black wall/clear-bottom 1536-well plates using a Multidrop Combi (ThermoFisher Scientific, Waltham, MA) dispenser. After the assay plates were incubated at 37 C and 5% CO2 for an overnight, 23 nL of compounds dissolved in DMSO, positive controls or DMSO only was transferred to the assay plate by a Pintool station (Kalypsys, San Diego, CA). The assay plates were incubated at 37 C and 5% CO2 for 5 hr. One uL of LiveBLAzer B/G FRET substrate (Life Technologies) was added using a Flying Reagent Dispenser (Aurora Discovery, San Diego, CA) and the plates were incubated at room temperature for 1.5 hr. Fluorescence intensity (405 nm excitation, 460 nm and 530 nm emissions) was measured using an Envision plate reader (PerkinElmer, Shelton, CT). For cytotoxicity, 3 ul/well of CellTiter-Glo reagent was added into the assay plates using an FRD. After 30 min incubation at room temperature, the luminescence intensity was measured using a ViewLux plate reader (PerkinElmer).
As for `CCCCCCOC(=O)CC(CC(=O)OCCCCCC)(OC(=O)CCC)C(=O)OCCCCCC`, the compound was classed as inactive.

Take `OCC(O)[C@@H](O)[C@H](O)[C@H](O)CO[C@H]1O[C@H](CO)[C@@H](O)[C@H](O)[C@H]1O` (stereo not given in full): the call was inactive.

Take `CN(C)N=Nc1ccccc1`: the compound was classed as inactive.

On to `CCCCc1ccc(N)cc1`, for which the compound was called inactive.

As to `CSc1ccc(C=O)cc1`, the compound was classed as inactive.

For the compound `NC(=O)c1c(Cl)cccc1Cl`, the call was inactive.

As for `CC(=O)O[C@H](CC(=O)[O-])C[N+](C)(C)C`, the result was inactive.

Regarding `CC(C)COC(=O)c1ccccc1O`, the result was inactive.

As for `Cn1cnc2c(=O)[nH]c(N)nc21`, the call was inactive.

Consider `CCc1cc(S(=O)(=O)O)c2cc(C(C)C)cccc1-2`, for which the call was inactive.

With `COc1ccc(N=[N+]([O-])c2ccc(OC)cc2)cc1`, the call was inactive.

Turning to `CNC(=O)c1c(I)c(NC(=O)CCCCC(=O)Nc2c(I)c(C(=O)O)c(I)c(C(=O)NC)c2I)c(I)c(C(=O)O)c1I`, the result was inactive.

In the case of `C=C[Si](OC)(OC)OC`, the compound was called inactive.

For the compound `COC[C@H](c1ccc(C(F)(F)F)cc1)N1CCN(C2(C)CCN(C(=O)c3c(C)ncnc3C)CC2)C[C@H]1C`, the compound was classed as inactive.

Turning to `CCCCCN(CCCCC)C(=O)C(CCC(=O)O)NC(=O)c1ccc(Cl)c(Cl)c1` (stereo not given), the compound was classed as inactive.

Consider `OCCCCCCO`, for which the call was inactive.

`CCCCN(CCO)CCO`: the compound was called inactive.

Consider `CC(CCO)CCCC(C)(C)O` (stereo not given), for which the call was inactive.

For `OCCN1C[C@H](O)[C@@H](O)[C@H](O)[C@H]1CO`, the outcome was inactive.

In the case of `C1CCCCCCCCCCC1`, the compound was classed as inactive.

As to `CNc1ncnc2nc[nH]c12`, the call was inactive.

As to `CCCCCCCCCCCCCCC`, the compound was classed as inactive.

Regarding `CCC(C)OC(=O)N1CCCCC1CCO` (stereo not given), the result was inactive.

With `CC/C=C\CCCCO`, the outcome was inactive.

Regarding `COC(=O)c1ccc(C(=O)OC)c(C(=O)OC)c1`, the compound was classed as inactive.

Take `Nc1ccc2cc(S(=O)(=O)O)ccc2c1`: the result was inactive.

As for `O=c1[nH]c2ccccc2c(=O)n1CCCl`, the call was inactive.

In the case of `Cc1ccccc1Br`, the compound was called inactive.

With `CC(C)(O)C(=O)c1ccc(OCCO)cc1`, the compound was classed as inactive.

Regarding `CN(C)C(=O)Nc1ccccc1`, the compound was classed as inactive.

Turning to `CCC(=O)Nc1cccc(N)c1`, the outcome was inactive.

As to `NC(=O)CCCCC1CCSS1` (stereo not given), the result was inactive.

For `O=C(CCOCCOCCOCCOCCC(=O)Nc1c(I)cc(I)c(C(=O)O)c1I)Nc1c(I)cc(I)c(C(=O)O)c1I`, the compound was called inactive.

In the case of `CCC(C)(C)C1CCC(OC)CC1` (stereo not given), the compound was called inactive.

Consider `CC(C)c1cccc(O)c1`, for which the outcome was inactive.

Take `Cc1ccccc1C(=O)O`: the outcome was inactive.

Turning to `COC(=O)CCCCCCCCC(=O)OC`, the result was inactive.

For `CN1[C@@H]2CC[C@H]1CC(NC(=O)n1c(=O)[nH]c3ccccc31)C2` (stereo not given in full), the call was inactive.

In the case of `CCOC(=O)[C@H](CCc1ccccc1)N[C@@H](C)C(=O)N1CCC[C@H]1C(=O)O`, the compound was called inactive.

Consider `CCCCCCCCCCCl`, for which the compound was classed as inactive.
